Laboratory results published in PubChem BioAssay AID492953 (The Scripps Research Institute Molecular Screening Center, 2010).
In all, about 340,000 compounds went through this assay and about 4,200 (1.2%) were called active.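 How the source made its calls: active means inhibition above the mean of all tested compounds plus 3 SD (cut at about 24% in these data); inactive means the rest.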 This excerpt belongs to a sample that is enriched for actives.

Target: Platelet-activating factor acetylhydrolase IB subunit alpha2 (Homo sapiens) (UniProt P68402)
Sequence (P68402 whole entry, looked up): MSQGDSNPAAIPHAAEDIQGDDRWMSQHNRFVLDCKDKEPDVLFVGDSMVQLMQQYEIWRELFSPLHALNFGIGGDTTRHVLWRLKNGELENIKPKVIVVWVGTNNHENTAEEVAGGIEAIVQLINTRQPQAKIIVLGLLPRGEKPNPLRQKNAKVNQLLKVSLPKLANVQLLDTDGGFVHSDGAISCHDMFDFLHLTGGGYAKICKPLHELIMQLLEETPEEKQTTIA
Assay: PAFAH1B2 enzyme inhibitors, primary screen, biochemical, fluorescence polarization, human (AID 492953);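 further: 0% = enzyme with DMSO and 100% = wells lacking PAFAH1B2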
Conditions: recombinant PAFAH1B2, FP-rhodamine activity probe, at 3.39 µM, active compounds read high

inhibition, active:
Oc1ccc(N=Nc2nccs2)c(O)c1 35.3%, O=c1ccc2c(-c3ccccc3S(=O)(=O)O)c3ccc(O)c(O)c3oc-2c1O 26.6%, CCOC(=O)c1c(C)[nH]c2c1-c1ccccc1C(=O)C2=O 46.4%, CCOc1cc(/C=C(/C#N)c2ccc(Cl)cc2)cc(Cl)c1OCC(=O)O 71.1%, COc1ccccc1N1CCN(S(=O)(=O)c2ccc(Cl)cc2)CC1 31.7%

inhibition, inactive:
CC(C)(C)c1cc(CN2CCN(CCC#N)CC2)cc(C(C)(C)C)c1O 1.53%, COc1cc2c(cc1OC)C1C(=O)c3cc(OS(C)(=O)=O)c(OC)cc3C1N(C)C2=O (stereo not given) 0.81%, O=C(Cc1cccs1)N(CC1CCCO1)C1(C(=O)NC2CCCCC2)CCCCC1 (stereo not given) 2.99%, C=CC(=O)Nc1ccc(Nc2ccnc(Nc3ccc(N4CCN(C)CC4)cc3)n2)cc1 1.32%, O=C(Nc1nccs1)c1cc(S(=O)(=O)N2CCOCC2)c(Cl)cc1Cl -6.96%, CS(=O)(=O)Nc1ccccc1N=C(c1ccccc1)c1ccccc1 5.79%, Cc1cc(=O)cc(C)n1-c1ccc(Cl)c(Cl)c1 4.86%, C=CCNC(=O)CCCC(=O)NCC=C 2.09%, CCOCc1nnc(NC(=O)CSc2ccc(C)cc2)s1 -28.2%, O=C(O)/C=C/C(=O)NNc1ccc([N+](=O)[O-])cc1 4.93%, CCCCC1S/C(=N/N=C/c2cccs2)NC1=O (stereo not given) 8.36%, Cc1nn(-c2ncccn2)c2c1C(=O)CC(C)(C)C2Br (stereo not given) 3.5%, Cc1cc(C)cc(NC(=O)C(OC(=O)c2ccc(O)cc2)c2ccccc2)c1 (stereo not given) -4.34%, O=C(COc1cccc(-n2cnnn2)c1)NCCC1=CCCCC1 10.3%, Cc1cccc(NC(=O)Cc2ccc(Br)cc2)n1 8.34%, Cc1ccc(NS(=O)(=O)c2ccc(N/N=C/c3ccccc3OCC(=O)O)c([N+](=O)[O-])c2)c(C)c1 4.33%, NS(=O)(=O)c1ccc(CCNC(=O)c2ccc(Cl)cc2[N+](=O)[O-])cc1 -2.98%, CC(=O)N1CCC(C(=O)OCc2ccc(Cl)cc2)(c2ccccc2)CC1 7.86%, COCC1CCCN(Cc2cn[nH]c2-c2cc3ccccc3o2)C1 (stereo not given) -0.69%, CCOc1ccc(CC(=O)NCCS(=O)(=O)N2CCN(c3ccccc3)CC2)cc1 1.28%
